Results from ChEMBL document CHEMBL4513216, “Probing the Open Global Health Chemical Diversity Library for Multistage-Active Starting Points for Next-Generation Antimalarials” (ACS Infect Dis, 2020).
Hit rate of the full screen: of about 65,000 compounds, about 2,100 (3.2%) showed an effect of 50% or more. The median lay at about -52%. The sample as a whole holds a higher share of strong results than the screen did.

What follows are compounds tested on Plasmodium falciparum (assay: Screen against P. falciparum Asexual Blood Stage (ABS), at 5uM). Conditions: tested at 5 uM.
Format: functional, Dd2

| SMILES | INHIBITION [%] |
| --- | --- |
| CCOC(=O)[C@@H]1[C@@H](c2ccccc2)CN2CCN(C(=O)N(C)C)C[C@H]12 | -64 |
| O=c1cc(CN2CC[C@@H]3CC[C@H](C2)N3)c2cccc3c2n1CCC3 | -41.1 |
| Cc1cc2nc(-c3cn(C4CCNCC4)nn3)[nH]c2cc1C | 87.5 |
| Cc1noc(C)c1CN1C(=O)[C@@H]2CC[C@H]1CN(Cc1ncc[nH]1)C2 | -55.8 |
| CCN(CC)C(=O)c1ccc(NC(=O)CNc2ccc(Br)cc2F)cc1 | -171 |
| CN1CCn2c(-c3ccccc3)cnc2C12CCN(CC1CC1)CC2 | 80.9 |
| COc1ccc(F)cc1CN1CCC(O)(CN2CCCCC2)C1 (centres undefined) | 70.9 |
| CCN1C[C@H]2[C@@H](C1)N(S(=O)(=O)c1cccnc1)CC[C@H]2OC | -40.3 |
| O=C(c1ccncc1)N1CCN2C[C@H](Oc3cccnc3)C[C@H]2C1 | -77 |
| c1cc2c(cc1CN1CC[C@H]3CO[C@H](CN4CCCC4)[C@H]3C1)OCO2 | 78.6 |
| CCc1cc(N2CCNCC2)n2nc(C)c(C)c2n1 | -115 |
| O=C(c1cccc(-n2cnnn2)c1)N1CCC2(CC1)OCCO2 | -24.5 |
| CN1CCN(Cc2cccc(C#N)c2)Cc2cccnc21 | -71 |
| O=C1N(Cc2cccnc2)CCC12CCCNC2 (centres undefined) | -85.5 |
| CC(C)c1nccc([C@H]2C[C@@H]3CCN(Cc4ccoc4)C[C@H]3O2)n1 | -81.1 |
| Cc1nocc1C(=O)N1CCOC2(COCCN(C(C)C)C2)C1 (centres undefined) | -62.3 |
| Cc1cccc(CN2C[C@@H]3COC[C@]3(COc3cccnc3)C2)n1 | -77.5 |
| COc1ccc(CNC(=O)C2=NN(c3ccc(C)cc3)C(=O)CN2)cc1 | 75 |
| O=C(NCC(=O)N1CCC2(CC1)OCCO2)c1ccoc1 | -196 |
| NC(=O)CN1CCCN(C(=O)Cc2ccc3c(c2)OCCO3)CC1 | -57.5 |
| Cc1ccccc1N1CCCN(CC2(O)CCCNC2)CC1 (centres undefined) | 87.7 |
| COc1cccc(-n2ccc3nc(N4CCCC4)ncc3c2=O)c1 | 91.7 |
| OC1(c2ccc(F)cc2)CCN(Cc2ccccc2N2CCCC2)CC1 | 71.9 |
| CCc1[nH]c2c(CNc3nc(C)cc(NC)n3)cc(C)cc2c1C | 89 |
| Cc1ccc2[nH]c(C3CCN(C)CC3)nc2c1 | -40.2 |
| Cc1nc(CN2CCO[C@H]3[C@@H](Oc4ccccn4)CC[C@@H]32)cs1 | -47 |

| SMILES | INHIBITION [%] |
| --- | --- |
| O=C(CC1CC1)N1C[C@H]2CCN[C@H]2C1 | -62.6 |
| Cc1cc(F)ccc1N1CCC(N2C[C@@H](CN(C)C)[C@@H](CO)C2)CC1 | 92.6 |
| Cc1cc(CN2C[C@@H]3COC[C@]3(COCc3csc(C)n3)C2)no1 | -58.8 |
| c1ccc(COC[C@H]2CC[C@H]3[C@H](CCN3Cc3cccs3)O2)nc1 | -43.6 |
| Cc1ccc(C(O)CN2CCN(Cc3nccn3C)CC2)cc1C (centres undefined) | 80.4 |
| CCOCC(O)CN1CCN(C(=O)Cc2ccc3c(c2)CCC3)CC1 (centres undefined) | 69.6 |
| Oc1ccc(N2CCN(Cc3ccc(F)cc3Br)CC2)cc1 | -85.8 |
| Fc1ccc(F)c(CN2CCC(c3cc4ncccc4cn3)CC2)c1 | 76 |
| OC1(CN2CCC(Oc3cccc(C(F)(F)F)c3)CC2)CCNC1 (centres undefined) | 90.3 |
| c1csc(CN2CC[C@H]3C[C@H](c4ccncn4)O[C@@H]3C2)c1 | -71.5 |
| O[C@@H]1CC(CNCc2ccc(Cl)cc2)(COc2cccnc2)C[C@@H]1O (some centres undefined) | 70.3 |
| c1cc([C@H]2C[C@@H]3CCN(Cc4nccs4)C[C@H]3O2)ncn1 | -99.9 |
| CSc1ccccc1C(=O)C1CCCN(Cc2ccccn2)C1 (centres undefined) | -41.1 |
| Cc1nnc(NC(=O)CN2CCCC(c3ccn[nH]3)C2)s1 (centres undefined) | 85.8 |
| COc1ccccc1CNC(C)c1ccc(-n2ccnc2)cc1 (centres undefined) | 78.4 |
| O=C1CC2(CCN(Cc3ccc(Cl)s3)C2)C(=O)N1 (centres undefined) | -155 |
| Cc1ccc(N2CCO[C@H]3CN(Cc4cccnc4)C[C@H]32)nn1 | -18.3 |
| Cc1cnn(CCNCc2nccn2Cc2ccccc2)c1 | 83 |
| O=C1N(Cc2ccc(F)c(F)c2)CCCC1(O)CNCC1CCCCC1 (centres undefined) | 74.1 |
| CCCN1C(=O)C2(CCCCC2)NC1c1cn(C)c(=O)n(C)c1=O (centres undefined) | -5.44 |
| Cc1cccc(CN2CCN3C[C@H](Oc4cccnc4)C[C@H]3C2)n1 | -91.1 |
| O[C@@H]1C[C@H]2CN(Cc3ccsc3)[C@@H](Cc3ccccc3)CN2C1 | 71.6 |
| CC(C)N(C)C(=O)C1CCC2(CCNCC2)O1 (centres undefined) | -214 |
| CN1CCN(Cc2ccccc2CNC(=O)c2cc(Br)ccc2F)CC1 | 77.5 |
| CCO[C@H]1CN(CC2CC2)[C@@H]2CCCO[C@H]12 | -82.9 |
| CN(Cc1cncnc1)[C@H]1CN(CC2CC2)[C@@H]2CCCO[C@@H]21 | 4.52 |

| SMILES | INHIBITION [%] |
| --- | --- |
| CC(C)N1CCC2(CC1)C(=O)N(c1cccnc1)c1c(F)cccc12 | 49.8 |
| COCCN1CCC(c2cncc(-c3cccc(Cl)c3)n2)CC1 | 71.1 |
| Cc1cc(CN2C[C@@H]3CN(Cc4ccsc4)CCO[C@@H]3C2)no1 | -101 |
| CN(C)c1nc2c(c(NCc3cc(O)ncn3)n1)CCCC2 | 89.4 |
| COc1ccc(CNC(Cc2ccsc2)c2ncccc2C)cc1OC (centres undefined) | 74.7 |
| O=C(Cc1ccccc1)N1CCN(Cc2noc(C3CC3)n2)CC1 | -62.4 |
| Cc1cc(Cc2ccccc2C)cc(C2CCCNC2)n1 (centres undefined) | 78.9 |
| Cc1n[nH]c2c1C(c1ccc3c(c1)OCO3)SCC(=O)N2 (centres undefined) | -22 |
| Cc1noc(C)c1CN1CCO[C@H]2CN(C(=O)N3CCCC3)C[C@H]21 | -14.9 |
| CC(=O)N1CCC(CCNC(C)Cc2ccc(F)cc2)CC1 (centres undefined) | -0.762 |
| Cc1ccc2c(c1)C(NC1CC1)CC21CCNCC1 (centres undefined) | 83.2 |
| CCN(CC)CCN1CCO[C@H]2[C@@H](OCc3ccccn3)CC[C@@H]21 | -115 |
| Cc1ccc(CN2C[C@@H]3CCN(Cc4ccncc4)C(=O)[C@H]3C2)s1 | -13.4 |
| Cc1cc(Cc2ccc(F)cc2)cc(C2CCCNC2)n1 (centres undefined) | 73.9 |
| COCC(=O)N1C[C@@H]2OCCN(Cc3c(C)noc3C)[C@@H]2C1 | -93.2 |
| O=C(N1CCCO1)[C@@]12CCO[C@@H]1CCN(Cc1cccnc1)C2 | -54.2 |
| Cn1cc(CN2CCCC3(CCN(c4cccnc4)C3=O)C2)cn1 (centres undefined) | -131 |
| O=C(C1CCC1)N1CCC2(CC1)CNCCO2 | -16.3 |
| COc1cc(CN(CCCN(C)C)Cc2ccccn2)cc2c1OCO2 | 80.6 |
| Cc1cnn(CCNCC(O)c2ccc(C(F)(F)F)cc2)c1 (centres undefined) | 72.6 |
| Cc1noc(C)c1CN1C[C@H](OCC2CC2)[C@H]2OCCC[C@H]21 | -58 |
| CCc1noc(CN2CCN(C(=O)Cc3ccc(F)cc3)CC2)n1 | -9.72 |
| O=C1CSC(c2ccc(Cl)cc2Cl)c2c(n(C3CCOCC3)[nH]c2=O)N1 (centres undefined) | -37.1 |
| Cc1ccc([C@]2(O)CC[C@H]3CN(Cc4ccccc4F)C[C@H]32)nc1 | 20.6 |
| c1cnc(N2C[C@H]3CCN(Cc4ccncc4)C[C@H]3C2)nc1 | -82.6 |
| O=C1N(Cc2cccc(F)c2)CCC12CCCNC2 (centres undefined) | -20.3 |

| SMILES | INHIBITION [%] |
| --- | --- |
| Cc1ccc(-n2cnnn2)cc1NCC(=O)Nc1ccccc1Cl | 79.3 |
| COc1ccc(CCC(=O)NCCN2CCC(c3cccs3)CC2)cc1 | 75.8 |
| Cc1cccc(C)c1Nc1noc2c1CN(C(=O)c1ccnn1C)CC2 | 81.7 |
| CN(CCO)C[C@@H]1CN(Cc2ccccc2-c2ccccc2)C[C@@H]1CO | 87.6 |
| CCc1ocnc1C(=O)N1CCC2(CC1)OCC(C)O2 (centres undefined) | -79.3 |
| Cc1noc(C)c1CC(=O)N1CCCN(Cc2cscn2)CC1 | 63.9 |
| CC(C)OCCN(C)CC(c1cccs1)N1CCOCC1 (centres undefined) | 79.9 |
| O=S(=O)(C1CC1)N1CCC2(CCCN(Cc3ccccn3)C2)CC1 | -22.4 |
| CN1C(=O)C2(CCN(CC3CC3)CC2)c2ccccc21 | 25.6 |
| O=C(c1[nH]c2ccc(Cl)cc2c1Cl)N1CCC2(CC1)OCCO2 | -37.1 |
| O=C(Nc1cc(C(F)(F)F)c[nH]c1=O)C1CCCN1 (centres undefined) | -151 |
| Cc1cccc(CN2CC[C@@H]3[C@@H]2CCN3Cc2cccs2)n1 | 29.9 |
| c1ccc(CN2CCC3(CC2)CC(Nc2nccs2)CO3)nc1 (centres undefined) | 75 |
| CCC[C@H]1CN(S(=O)(=O)c2ccc(CC)s2)C[C@@H]1N | 75.8 |
| CCC(CC)(CN)NC(C)c1ccccc1 (centres undefined) | 83.4 |
| Cc1ccc(CN2CCC3(CCN(S(=O)(=O)c4ccccc4)C3)C2)o1 (centres undefined) | 79.6 |
| c1cc(CN2CC[C@@H]3CN(c4cncnc4)C[C@@H]3C2)ccn1 | -49.4 |
| Cc1ccc(CN2CC[C@]3(C[C@H](OCc4ccccn4)CO3)C2)o1 | 22.1 |
| O=C(N[C@H]1CN[C@H]2CCCO[C@H]21)c1cccnc1 | -13.5 |
| Cc1cc(CN2CCc3nc(N4CCOCC4)nc(O)c3CC2)c(C)s1 | 77.6 |
| O=c1[nH]c(NC2CCCC2)nc2nccc(-c3ccco3)c12 | 72.4 |
| O=C(C1CCC1)N1CC[C@]2(O)CCN(Cc3ncccn3)C[C@@H]2C1 | -55.6 |
| Cc1noc(C)c1CN1C[C@H](OCC(=O)N(C)C)[C@H]2COC[C@H]21 | -85.8 |
| O=C(c1cscn1)N1CCN2C[C@H](OCc3cccnc3)C[C@H]2C1 | -55.9 |
| CNCCc1nc2cc(Cl)ccc2[nH]1 | -71 |
| CCN1CCCC12CCCN(c1ncccn1)C2 (centres undefined) | -31.8 |
